Measured values from PubChem BioAssay (NCATS).
Results filed as inconclusive are left out. Calls of active or inactive are those of the source. Calls follow the shape of the dose curve; as a rule, active = well fitted cell-killing curve with a large enough effect; inconclusive = small, poorly fitted or top-dose-only effect, or effect the other way; inactive = flat fitted curve, though single readings scatter.

Experiments:
Experiment in all cases: Primary qHTS to identify gynecologic anti-cancer compounds using libraries of approved drugs and bioactive compounds (AID 1345084); also: nearly all actives have a fitted effect of over 55% in size
Settings in all cases: Gynecologic cancer cell panel viability, ATPlite luminescence, 48 h; series mostly up to 57.5 µM
[1] = tested on: PA-1
Method in brief: (§1)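 Luminescence from the ATPlite ATP-monitoring reagent indicates viable cell number; lower signal means cytotoxicity. Cells received compound 16 h after seeding and were exposed for 48 h across five concentrations.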

[2] = tested on: SKOV3
Method in brief: as §1

[3] = tested on: Tov-21-G
Method in brief: as §1

[4] = tested on: Tov112D
Method in brief: as §1
% is scaled to controls: 0 for no effect and ±100 for the full control effect.

Cc1csc(NC(=O)c2ccc(COc3cccc(Cl)c3)o2)n1
inactive: Potency [1] | Potency [2] | Potency [3] | Potency [4]

C[C@@H]1C[C@@H]([C@@H](O)C(C)(C)O)O[C@H]2C[C@@]3(C)C(=C12)C[C@H](O)[C@H]1[C@@]2(C)CCC(=O)C(C)(C)C2CC[C@@]13C (stereo partly drawn)
inactive: Potency [1] | Potency [2] | Potency [3] | Potency [4]

C=CC(C)(C)c1[nH]c2cc3c(cc2c1CC1NC(=O)C2CCCN2C1=O)C=CC(C)(C)O3 (stereo not drawn)
inactive: Potency [1] | Potency [2] | Potency [3] | Potency [4]

O=C1C=CC(O)(/C=C/C(=O)OC[C@H]2O[C@@H](Oc3ccc(O)cc3)[C@H](O)[C@@H](O)[C@@H]2O)C=C1
inactive: Potency [1] | Potency [2] | Potency [3] | Potency [4]

C/C=C/C=C/C=C/C(=O)OC1C=C(C=O)C(O)(C(=O)O)C2(C)CCCC(C)(C)C12 (stereo not drawn)
inactive: Potency [1] | Potency [2] | Potency [3] | Potency [4]

Nc1ncnc2c([C@@H]3N[C@H](CO)[C@@H](O)[C@H]3O)c[nH]c12
inactive: Potency [1] | Potency [2] | Potency [3] | Potency [4]

CC1(C)CC[C@]2(CO[C@@H]3O[C@H](CO)[C@@H](O)[C@H](O)[C@H]3O)[C@@H](O)C[C@]3(C)C(=CCC4[C@@]5(C)CC[C@H](O[C@@H]6O[C@H](CO[C@@H]7O[C@H](CO[C@@H]8OC[C@@H](O)[C@H](O)[C@H]8O)[C@@H](O)[C@H](O)[C@H]7O)[C@@H](O)[C@H](O)[C@H]6O)C(C)(C)C5CC[C@]43C)[C@@H]2C1 (stereo partly drawn)
inactive: activity change, negative = cytotoxicity [1] -8.81% [at 11.6 µM] | activity change, negative = cytotoxicity [2] -1.91% [at 11.6 µM] | activity change, negative = cytotoxicity [3] 4.01% [at 11.6 µM] | activity change, negative = cytotoxicity [4] -1.63% [at 11.6 µM]

C=C1C[C@]23C[C@H]1CC[C@H]2[C@@]1(C)CCC[C@@]2(C)C(=O)O[C@@H]([C@@H]3O)[C@@H]12
inactive: Potency [1] | Potency [2] | Potency [3] | Potency [4]

CC1=CC(=O)CC(C)(CO)C1(O)/C=C/C(C)O[C@@H]1O[C@H](CO)[C@@H](O)[C@H](O)[C@H]1O (stereo partly drawn)
inactive: Potency [1] | Potency [2] | Potency [3] | Potency [4]

COc1ccc(-c2nc(-c3ccc(-c4cccc(Cl)c4)o3)[nH]c2-c2ccc(OC)cc2)cc1
inactive: Potency [1] | Potency [2] | Potency [3] | Potency [4]

COc1cc(O)cc(C)c1C(=O)O[C@H]1[C@@H](OC(C)=O)[C@H](n2ccc(=O)[nH]c2=O)O[C@@H]1CO
inactive: Potency [1] | Potency [2] | Potency [3] | Potency [4]

C=CC(C)(CC/C=C(\C)C(=O)OC)OC1OC(COC(=O)CC(C)(O)CC(=O)O)C(OC2OC(CO)C(O)C(O)C2O)C(O)C1O (stereo not drawn)
inactive: Potency [1] | Potency [2] | Potency [3] | Potency [4]

C[C@H](N)C(=O)N[C@@H](Cc1ccc(O)cc1)C(=O)N1CCC[C@H]1C(=O)NCC(=O)N[C@@H](CCCCN)C(=O)N[C@@H](Cc1ccccc1)C(N)=O
inactive: activity change, negative = cytotoxicity [1] 3.5% [at 11.6 µM] | activity change, negative = cytotoxicity [2] 32.3% [at 11.6 µM] | activity change, negative = cytotoxicity [3] 1.95% [at 11.6 µM] | activity change, negative = cytotoxicity [4] 5.22% [at 11.6 µM]

CSc1ccc(C(=O)N[C@@H]2CCCC[C@@H]2NC(=O)CNC(=O)c2cc(C(F)(F)F)ccc2NC(=O)NC(C)C)cc1
inactive: Potency [1] | Potency [2] | Potency [3] | Potency [4]

COc1ccc(CNC(=O)c2cc(-c3cncc(C)c3)ncc2-c2nccs2)nc1OC
inactive: Potency [1] | Potency [2] | Potency [3] | Potency [4]

O=C(C(c1ccccc1)c1ccccc1)N1CCN(CC(O)COc2cccc3ncccc23)CC1 (stereo not drawn)
inactive: Potency [1] | Potency [2] | Potency [3] | Potency [4]

CC(C)CC1NC(=O)C2CC3(O)c4ccccc4NC3N2C1=O (stereo not drawn)
inactive: Potency [1] | Potency [2] | Potency [3] | Potency [4]

COC(=O)CC1CC(c2ccc(O)cc2)=NO1 (stereo not drawn)
inactive: Potency [1] | Potency [2] | Potency [3] | Potency [4]

CC(=O)N[C@@H](C(=O)O[C@H]1CCC(C)(C)[C@@H]2CCC3=C(COC3=O)[C@@]12C)C(C)C
inactive: Potency [1] | Potency [2] | Potency [3] | Potency [4]

CC1(C)CCCC2(C)C1CC(=O)C13CC(CCC12)C(O)(CO)C3 (stereo not drawn)
inactive: Potency [1] | Potency [2] | Potency [3] | Potency [4]

COC(=O)c1ccccc1O[C@@H]1O[C@H](CO)[C@@H](O)[C@H](O)[C@H]1O[C@@H]1O[C@@H](C)[C@H](O)[C@@H](O)[C@H]1O
inactive: Potency [1] | Potency [2] | Potency [3] | Potency [4]

C[C@@H]1CN(Cc2ccccc2)C[C@H]1c1nc2c(cnn2C2CCOCC2)c(=O)[nH]1
inactive: Potency [1] | Potency [2] | Potency [3] | Potency [4]
